Our source for the potency estimated from few doses values is paper PMC11062922 (Nature Chemical Biology, 2023).

What all share (set-up): species or system human, MV4-11 + K-562 + COLO205 + SK-N-BE2 + OVCAR-8
For one assay, the system named is ACVR1B. Conditions: read-out: apparent Kd, n = 1.
For another assay, the system named is CDC42. As to conditions: read-out: apparent Kd; compound concentrations:100 nM and 1000 nM (sheet 'Samples'); n = 1.
Another assay relates to CSNK1A1. Conditions: read-out: apparent Kd, n = 1.
Another assay concerns CSNK1D. Conditions: read-out: apparent Kd, n = 1.
The next assay deals with NQO2. As to conditions: read-out: apparent Kd; compound concentrations:100 nM and 1000 nM (sheet 'Samples'); n = 1.
For the next assay, the system named is TGFBR1. As to conditions: read-out: apparent Kd, n = 1.
For another assay, the system named is ACVR1. As to conditions: read-out: apparent Kd; compound concentrations: 100 nM and 1000 nM (sheet 'Samples'), CATDS: 0.77187058261615105; n = 1.
A further assay concerns ACVR2B. Conditions: read-out: apparent Kd, compound concentrations: 100 nM and 1000 nM (sheet 'Samples'), n = 1.
Another assay relates to ADRBK1. As to conditions: read-out: apparent Kd; compound concentrations: 100 nM and 1000 nM (sheet 'Samples'), CATDS: 7.2370560484510002E-2; n = 1.
Another assay concerns BMPR1A. Conditions: read-out: apparent Kd; compound concentrations: 100 nM and 1000 nM (sheet 'Samples'), CATDS: 0.17247820312197201; n = 1.
The next assay deals with BMPR1B. As to conditions: read-out: apparent Kd; compound concentrations: 100 nM and 1000 nM (sheet 'Samples'), CATDS: 0.14495542747652801; n = 1.
The next assay concerns RIPK2. As to conditions: read-out: apparent Kd, compound concentrations: 100 nM and 1000 nM (sheet 'Samples'), n = 1.
The subject of the next assay is ZAK. As to conditions: read-out: apparent Kd; compound concentrations: 100 nM and 1000 nM (sheet 'Samples'), CATDS: 6.5320579429353404E-2; n = 1.
The next assay concerns CSNK1E. Conditions: read-out: apparent Kd; compound concentrations: 100 nM and 1000 nM (sheet 'Samples'), CATDS: 4.09740757969334E-2; n = 1.
The test system of another assay is DDR1. As to conditions: read-out: apparent Kd; compound concentrations: 100 nM and 1000 nM (sheet 'Samples'), CATDS: 5.25374061654219E-2; n = 1.
A further assay relates to DDR2. As to conditions: read-out: apparent Kd; compound concentrations: 100 nM and 1000 nM (sheet 'Samples'), CATDS: 4.2392371826783903E-2; n = 1.
A further assay concerns GAK. As to conditions: read-out: apparent Kd; compound concentrations: 100 nM and 1000 nM (sheet 'Samples'), CATDS: 0.17328918321310699; n = 1.
Another assay relates to MAPK10. Conditions: read-out: apparent Kd; compound concentrations: 100 nM and 1000 nM (sheet 'Samples'), CATDS: 0.12973795747386199; n = 1.
The test system of a further assay is MAPK14. As to conditions: read-out: apparent Kd; compound concentrations: 100 nM and 1000 nM (sheet 'Samples'), CATDS: 0.11490787983313; n = 1.
The next assay has as its system MAPK8. Conditions: read-out: apparent Kd; compound concentrations: 100 nM and 1000 nM (sheet 'Samples'), CATDS: 3.7066716076187299E-2; n = 1.
In the next assay the test system is MAPK9. As to conditions: read-out: apparent Kd; compound concentrations: 100 nM and 1000 nM (sheet 'Samples'), CATDS: 0.1157117766231; n = 1.
The subject of the next assay is MAPKAPK2. Conditions: read-out: apparent Kd; compound concentrations: 100 nM and 1000 nM (sheet 'Samples'), CATDS: 0.100968971541066; n = 1.
For the next assay, the system named is PKN3. Conditions: read-out: apparent Kd; compound concentrations: 100 nM and 1000 nM (sheet 'Samples'), CATDS: 3.6917744645490899E-2; n = 1.
Another assay relates to PRKD2. Conditions: read-out: apparent Kd; compound concentrations: 100 nM and 1000 nM (sheet 'Samples'), CATDS: 5.3704736783425001E-2; n = 1.
Another assay relates to PRKD3. As to conditions: read-out: apparent Kd; compound concentrations: 100 nM and 1000 nM (sheet 'Samples'), CATDS: 4.4266829697393303E-2; n = 1.
Setting [1] is: compound concentrations:100 nM and 1000 nM (sheet 'Samples').

SMILES strings stand for the structures. Like-named read-outs stand apart in the source and are kept apart here.

For the compound `CN(C(=O)c1ccc(-c2cc(-c3c[nH]nc3-c3ccccn3)ccn2)cc1)C1CCOCC1` [GW810083X], the potency estimated from few doses was 788 nM in the assay on ACVR1B (setting [1]); 1840 nM with CDC42; 2390 nM with CSNK1A1 (setting [1]); 1940 nM in the assay on CSNK1D (setting [1]); 1200 nM in the assay on NQO2; 198 nM with TGFBR1 (setting [1]).
`COc1cc(-c2cncc(-c3cnn(C4CCNCC4)c3)c2)cc(OC)c1OC` [K05908]: the potency estimated from few doses in the assay on ACVR1B (compound concentrations: 100 nM and 1000 nM (sheet 'Samples'), CATDS: 0.127263158539664) is 93.1 nM; in the assay on ACVR1, 1.97 nM; in the assay with ACVR2B (CATDS: 7.0258773018851195E-2), 1360 nM; in the assay on ADRBK1, 1110 nM; in the assay on BMPR1A, 42.3 nM; in the assay with BMPR1B it was 65 nM. Also, the potency estimated from few doses is 49 nM in the assay with RIPK2 (CATDS: 0.16221198549174301); 181 nM in the assay on TGFBR1 (compound concentrations: 100 nM and 1000 nM (sheet 'Samples'), CATDS: 0.103891234408396); 2410 nM in the assay with ZAK.
With `Cc1ccc2c(-c3ccnc(Nc4ccccc4)n3)c(-c3ccc(F)cc3)nn2n1` [GW833373X], the potency estimated from few doses in the assay with ACVR1B (compound concentrations: 100 nM and 1000 nM (sheet 'Samples'), CATDS: 8.2410499697195994E-2) is 193 nM; with ACVR2B (CATDS: 4.1971231951758399E-2), 1090 nM; with CSNK1A1 (compound concentrations: 100 nM and 1000 nM (sheet 'Samples'), CATDS: 3.7842664233860401E-2), 1640 nM; with CSNK1D (compound concentrations: 100 nM and 1000 nM (sheet 'Samples'), CATDS: 5.8055493904437101E-2), 418 nM; in the assay on CSNK1E, 1190 nM; in the assay with DDR1, 543 nM. For the same compound, the potency estimated from few doses is 1050 nM with DDR2; 56.5 nM in the assay with GAK; 87.1 nM in the assay with MAPK10; 106 nM in the assay with MAPK14; 1800 nM with MAPK8; 105 nM in the assay on MAPK9. For the same compound, the potency estimated from few doses was 132 nM in the assay with MAPKAPK2; 1840 nM in the assay with PKN3; 511 nM with PRKD2; 906 nM with PRKD3; 520 nM with RIPK2 (CATDS: 5.33565185229085E-2); 909 nM in the assay with TGFBR1 (compound concentrations: 100 nM and 1000 nM (sheet 'Samples'), CATDS: 4.4217762618850402E-2).
